Legend:
Experiment in all cases: PBM binding z-score (relative to random genomic background probes); higher = stronger binding; sequences stand for … in GC…GCGATTGACAGCGTAGAATGAAGG
[1] = tested on: RARb homodimer (NR concentration 270 nM)
Method in brief: (§1)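 Random background probes are the reference for binding z-scores. These scores derive from regression-normalized fluorescence on custom Agilent 4×180K protein-binding microarrays incubated 1 h with ligand-free nuclear receptor dimers. Binding was detected with antibodies against each partner (one per run).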

[2] = tested on: RARg:RXRa (NR concentration 270 nM, RXRa partner concentration 90 nM)
Method in brief: as §1

[3] = tested on: RARg homodimer (NR concentration 270 nM)
Method in brief: as §1

[4] = tested on: RXRa DBDmut IVT, anti-RXR (DBD mutation: RXRa K156A/R161A, NR concentration 90 nM)
Method in brief: as §1

[5] = tested on: RXRa homodimer (NR concentration 180 nM)
Method in brief: as §1

[6] = tested on: THRa:RXRa (NR concentration 90 nM, RXRa partner concentration 90 nM)
Method in brief: as §1

[7] = tested on: THRa homodimer (NR concentration 90 nM)
Method in brief: as §1

[8] = tested on: VDR homodimer (NR concentration 270 nM)
Method in brief: as §1

| Sequence | PBM binding z-score [1] | PBM binding z-score [2] | PBM binding z-score [3] | PBM binding z-score [4] | PBM binding z-score [5] | PBM binding z-score [6] | PBM binding z-score [7] | PBM binding z-score [8] |
| --- | --- | --- | --- | --- | --- | --- | --- | --- |
| CATACAGGGTCAGCTAGGCCAGAATAGGGACGGC | 3.37 | 4.33 | 4.34 | 1.53 | 4.26 | 3.04 | 1.13 | 0.805 |
| TAGCCTAGGTCATTCAGGGGCCCGTATAGAAAGC | 2.42 | 4.22 | 3.89 | 1.39 | 2.77 | 3.61 | 0.839 | 1.32 |
| TCTGCTAGGTCTACGATGGTCAGCTAATCTGCTA | -0.552 | -0.506 | -0.409 | 0.00299 | -0.775 | -1.43 | -1.26 | -1.28 |
| TCGAGTAAGTTAGTCGGGGCATTCAGCCAACATA | -0.375 | -0.647 | -0.674 | 0.38 | -0.255 | 0.0972 | -0.58 | -0.125 |
| GCTTGTAGATGAAGGTTAAGAAAGACTAAGCTAA | 0.181 | 0.18 | 0.177 | -0.235 | 0.368 | 0.351 | -0.694 | -0.443 |
| ATATGTAGGTTACCTCCGGGTCATTCAGGCTATG | 3.04 | 4.19 | 2.43 | 0.792 | 3.8 | 3.78 | 2.66 | 2.02 |
| TGTAAAAGTTCAAAGGTAACGTAAGTATCCACAC | 3.5 | 5.35 | 5.12 | 4.06 | 6.28 | 3.53 | 0.192 | 2.83 |
| TCTTGGAGATCAATAGAGGTTAAGAAAGTGCGCT | 1.39 | 0.878 | 0.376 | 0.544 | 1.5 | 3.19 | -0.339 | 0.159 |
| CCTACTGGGCCACGAAAGGACATTGATTCAGTGA | 1.2 | 0.593 | 1.01 | -0.0534 | -0.0708 | 1.94 | 0.069 | -0.0244 |
| TCTGCTAGTTCAACGATGGTCAGCTAATCTGCTA | 0.82 | 0.768 | 1.03 | 1.32 | 0.188 | 0.928 | -1.34 | 0.129 |
| CGTGCAAGGTCAATGCTAGGTCAGTGAAAGCATT | 4.95 | 7.96 | 7.27 | 3.39 | 5.44 | 4.64 | 2.44 | 2.89 |
| ATATGTAGGTTATCGGGTAATTCAGTTTGCGCAT | 0.9 | 0.94 | 0.821 | 0.617 | 1.05 | 1.29 | 1.26 | 1.3 |
| CTACCAGGGTGAACAAGGTCGTTGATTACTATTC | 1.69 | 1.59 | 0.976 | 0.927 | 1.85 | 3.28 | 1.27 | 2.42 |
| ACTAGCAGGCCAAGGGACACTCAAGATTAGTCCG | 0.745 | 0.424 | 0.835 | -0.24 | -0.0147 | -0.112 | -0.143 | -0.433 |
| TCATATAGGTACAAGGTGAAAGTCGGTGTGGTAA | 1.38 | 0.762 | 0.453 | 2.04 | 1.33 | 1.91 | 1.51 | 0.703 |
| TGATTGAGGTTAAAGATCAGGGAACGTGGCGTCG | 1.01 | 2.5 | 1.35 | 0.759 | 3.67 | 2.57 | 0.317 | 0.679 |
| GCTAGTTCGTCAGTAAAAGGTCACACACCGGTCG | 5 | 5.12 | 4.64 | 2.51 | 5.36 | 3.72 | 1.98 | 2.88 |

| Sequence | PBM binding z-score [1] | PBM binding z-score [2] | PBM binding z-score [3] | PBM binding z-score [4] | PBM binding z-score [5] | PBM binding z-score [6] | PBM binding z-score [7] | PBM binding z-score [8] |
| --- | --- | --- | --- | --- | --- | --- | --- | --- |
| CGTCCAAGGTCAGAGAGGTCAGTGATTGCCGAGT | 5.16 | 6.26 | 7.26 | 3.31 | 5.33 | 4.13 | 3.03 | 5.48 |
| TCTTGTAGATCAATATAGGTTAAGAAAGTGCGCT | 0.819 | 0.579 | 0.586 | 1.31 | 0.962 | 1.03 | -0.0282 | 0.0852 |
| GATACAGGATCAAGGCCAGAGTACGCGTATTGAT | 0.0211 | 0.189 | 0.325 | -0.499 | 0.195 | -0.265 | -0.214 | 0.147 |
| ACAGACAGGTGATGACGGTAACTCAGGCTATCAT | 0.213 | 0.122 | 0.261 | -0.0365 | 0.15 | 0.339 | -0.087 | -0.266 |
| GCTGCTAGGTCAGGTTGGACAGCTAACGGGTACG | 2.35 | 2.56 | 3.42 | 0.208 | 1.06 | 1.69 | 0.46 | 0.386 |
| CGTCCAAGGTCAATGCTAGGTCATTGAAAGCATT | 4.92 | 7.82 | 7 | 3.83 | 6 | 4.65 | 3.74 | 4.05 |
| CCTAGCAGGCCAATCCGGGTCACTCAAGGCTTGA | 2.35 | 1.67 | 1.42 | 0.0497 | 1.65 | 4.38 | 1.72 | 0.638 |
| CCTCGGAGGACATCAGGAGGTCAGAGCTGCCAGA | 3.17 | 3.48 | 3.04 | 0.267 | 2.63 | 2.67 | 1.05 | 1.06 |
| GCTGCTAAGTCAGGTTGGTCAGCTAACGGGTACG | 0.212 | -0.383 | -0.568 | -0.027 | -0.344 | -0.197 | -0.581 | -0.246 |
| CGTCCAAGGTAAAAGGTCAGTGAAGAGATGACGG | 4.88 | 4.86 | 5.11 | 0.584 | 5.53 | 3.28 | 0.539 | 0.435 |
| TCTTGTAGATCAACAGGAGGGTAAGAAAGATCGA | -0.229 | 0.172 | 0.108 | 0.172 | 0.0944 | -0.144 | -1.1 | -0.319 |
| GCTAGTTGGTCAGTCAAAGGTCACACACCGGTCG | 5.2 | 5.9 | 4.85 | 0.537 | 5.93 | 3.52 | 1.59 | 1.47 |
| ATATGTAGGTTACATCCGGGTCATGCAGGCTATG | 2.93 | 3.76 | 2.25 | 0.707 | 3.4 | 4 | 2.29 | 1.76 |
| ACAATTAGTTGACTTAGGGCAACCGATACGACGC | 1.03 | 0.677 | 0.936 | 0.628 | 0.455 | 1.37 | 0.444 | 0.709 |
| GCATACAGGTAATACAAGGTGAAAGTCCGATTGT | 1.04 | 0.773 | 0.617 | 0.25 | 0.894 | 4.17 | 1.16 | 0.161 |
| TCTGCTAGGTCAGTTGGTCGGCTAACGAGCTGCC | 2.21 | 2.28 | 3.11 | 0.384 | 0.902 | 1.17 | -0.205 | -1.1 |
| ATCTCTAGCTAAGACTCAGTTCAGTGAAGAACGC | 0.502 | 0.00118 | -0.132 | 0.313 | 0.0167 | 0.338 | 0.471 | 1.11 |

Source: the supplement of paper PMC6555819
